# About 1,800 (0.62%) of roughly 290,000 compounds were called active. No stated cut-off is given here; in the data, active means inhibition above about 50%; inactive means the rest. Many of the other results were omitted from the sample, so actives are more common in it than they were.
# Test: inhibition of NOD2-driven NF-kB reporter – cell-based, luminescence, uHTS, HEK293 (AID 1566)
# Conditions: HEK293 NOD2/NF-kB luciferase reporter, at 4 µM, stronger effect = higher value
row,Compound,inhibition
1,COc1ccc(CNc2ncnc3c2[nH]c2ccccc23)cc1,23.3% (inactive)
2,CC(=O)c1cc(CC=C(C)C)c(O)cc1O,30.8% (inactive)
3,Cc1cc(CNC(=O)c2cccc([N+](=O)[O-])c2C)c2ccccc2n1,31.5% (inactive)
4,O=C(CCCn1c(=S)[nH]c2cc3c(cc2c1=O)OCO3)N1CCN(c2ccc(F)cc2)CC1,27.2% (inactive)
5,Cc1ccc(C(=O)NC(=S)NNS(=O)(=O)c2ccc(C)cc2)cc1,7.8% (inactive)
6,COc1ccccc1OCc1nnc(SCC(=O)N2CCCC2)o1,4.2% (inactive)
7,O=C1c2ccccc2-n2c1nc1ccccc1c2=O,26.3% (inactive)
8,Cc1nnc(NC(=O)c2c(-c3ccccc3)noc2C)s1,4.4% (inactive)
9,COc1cccc(/C=N/Nc2ncnc(N)c2[N+](=O)[O-])c1OC,-39.2% (inactive)
10,O=C(/C=C/Nc1ccccc1Br)c1ccccn1,60% (active)
11,Cc1ccc(-n2nnc3c(=O)n(CC(=O)NCc4ccco4)cnc32)cc1,17.7% (inactive)
12,Cc1cc(/C=C2\SC(=S)NC2=O)c(C)n1-c1cccc(O)c1,-226% (inactive)
13,COc1ccccc1N1CCN(C(=O)CSc2nnc3c4ccccc4n(CC(=O)O)c3n2)CC1,9.3% (inactive)
14,Cc1cc(C(=O)CN2CCCCC2)c(C)n1-c1ccc(F)cc1,-23.5% (inactive)
15,Cc1ccc(C2/C(=C(/O)c3cnn(-c4ccccc4)c3C)C(=O)C(=O)N2CCN2CCOCC2)o1 (stereo unspecified),-58.4% (inactive)
16,Cc1nc2ccc(NC(=O)c3ccc(S(=O)(=O)N(C)c4ccccc4)cc3)cc2s1,35.2% (inactive)
17,CCCn1c(=O)c(C(=O)Nc2c(C)n(C)n(-c3ccccc3)c2=O)c(O)c2ccccc21,0.6% (inactive)
18,CCCCCCCCCc1nc2sc3c(c2c(=O)n1NC(=O)c1ccc([N+](=O)[O-])cc1)CC(C)(C)OC3,57% (active)
19,Cc1cc(OCC(=O)Nc2ccncc2)ccc1Cl,39.6% (inactive)
20,Cc1csc(SCc2nnc(-c3ccc(Cl)cc3)o2)n1,-134% (inactive)
21,COc1ccc(OC)c(S(=O)(=O)N/N=C\c2ccc3c(c2)OCO3)c1,-26.9% (inactive)
22,Brc1cc(Br)c2nc3c(cc2c1)CCC3,7.6% (inactive)
23,CCCCCc1ccc(-c2ccc(/C=C/C(=O)O)cc2)nc1,-82.7% (inactive)
24,Fc1ccc2nc(Nc3nc4c(F)cc(F)cc4s3)sc2c1,-36.7% (inactive)
25,CN(C)CCNC(=O)c1cc2cc(Br)ccc2oc1=O,-0.6% (inactive)
26,CC(Sc1nnc(N)s1)C(=O)Nc1nccs1 (stereo unspecified),-1.1% (inactive)
